The list is not random: actives were taken first. Their share in the collection is about 21%.
Cycloheximide cs: Cycloheximide Counterscreen for Small Molecule Inhibitors of Shiga Toxin. AID 2314, 2010. cell reporter, cycloheximide protein synthesis inhibition counterscreen. max response, %. hit rate 12% among 300,000; in the data active means max response mostly above about 13%, no sharp cut-off; inactive means mostly below about 14%; further: read at 38.3 µM for the half of the compounds with a filed dose
Shiga inhibitor: A qHTS for Small Molecule Inhibitors of Shiga Toxin; hit rate 9.2% among 290,000; Vero cells, Shiga toxin protein synthesis inhibition reporter; inhibition, % at 38.7 µM; in the data active means inhibition mostly above about 28%, no sharp cut-off; inactive means mostly below about 43%
Pf growth 48h: Primary qHTS for delayed death inhibitors of the malarial parasite plastid, 48 hour incubation; P. falciparum luciferase growth in erythrocytes, 48 h; Potency, µM (highest dose often 28.7 µM), most hits filed as inhibitors; hit rate 5.9% among 310,000; AID 504832, 2011
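In quantitative HTS format, infected erythrocytes bearing luciferase-reporter parasites were treated for a single generation at 37 C. Luminescence after adding detection reagent served as the growth measure.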
Pf growth 96h: Primary qHTS for delayed death inhibitors of the malarial parasite plastid, 96 hour incubation. P. falciparum luciferase reporter growth, 96 h. Potency, µM (highest dose often 28.7 µM), actives largely listed as inhibitors. hit rate 6.9% among 320,000
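Compounds incubated with erythrocytes infected by luciferase-expressing P. falciparum (2% hematocrit, 0.05% parasitemia final) for 96 hours, 37 C in 5% CO2. Growth inhibition scored as decreased luciferase luminescence.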
A number is an active result; 0 = inactive; ? = inconclusive; - = not tested or not shown; [ ] = remark or other dose. Unless noted, the call rests on the fitted dose curve; in most records, active means well fitted inhibition curve with a large enough effect; inconclusive means small, poorly fitted or top-dose-only effect, or another doubt; inactive means no such curve, though single readings can be large or run the other way.

SMILES	Cycloheximide cs	Shiga inhibitor	Pf growth 48h	Pf growth 96h
CC(C)(O)c1cn(-c2nonc2N)nn1	0	0	0	0
Cc1nn(-c2ccc(Cl)nn2)c(=O)c2ccccc12	27	0	0	0
CCOc1cc(C(=O)N/N=C/c2ccoc2)cc(OCC)c1OCC	0	0	0	?
CN1C(=O)N(CC(=O)Nc2cccc(S(=O)(=O)N(C)c3ccccc3)c2)C(=O)C12CCCCC2	-	-	15µM	?
CC1CCN(C(=O)c2[nH]cnc2C(=O)N2CCN(c3ccccc3)CC2)CC1	-	-	0	0
CC(=O)NC1(C(F)(F)F)C(=O)Nc2c1c(=O)[nH]c(=O)n2CC(C)C (stereo not drawn)	0	0	0	?
CN(CCC#N)C(=S)NC(=O)c1ccc(S(=O)(=O)N2CCOCC2)cc1	0	0	0	?
Cc1cccc(OCCCn2c(=O)sc3ccccc32)c1	44.1	60.3	0	0
COc1ncnc2c1oc1nc(CC(C)C)c3c(c12)CC(C)(C)OC3	0	0	2.08µM	?
COc1cccc(C(=O)NC2CC3CCCC(C2)N3CC(=O)Nc2ccccc2)c1 (stereo not drawn)	0	0	5.2µM	?
CCOc1ccc(OCCN2C(=O)c3ccccc3C2=O)cc1	0	0	?	13µM
O=C1CC(/C=C/c2ccccc2)(C(=O)NC2CCCC2)N1c1ccc(S(=O)(=O)N2CCCC2)cc1 (stereo not drawn)	0	0	0	0
O=C(Nc1ccc(N2CCOCC2)cc1)C1CCN(S(=O)(=O)c2ccc3c(c2)OCCO3)CC1	0	0	8.28µM	?
CCN(CC)S(=O)(=O)c1ccc(NC(=O)c2ccccn2)cc1	29.9	95.7	0	0
COc1ccc(C(=O)C(C)OC(=O)c2nc3nccc(C)n3n2)cc1 (stereo not drawn)	-	-	0	0
CCc1ccc(Nc2nnc(SCC(=O)NCCN3C(=O)CSC3=O)s2)cc1	40	53	0	?
O=C(c1ccco1)N1CCN(C(=O)c2cn(-c3ccccc3)nc2-c2ccccc2)CC1	-	-	0	0
Oc1ccc(C2C(c3ccccc3)=NN=C(c3ccc(Cl)cc3)N2O)c(O)c1 (stereo not drawn)	0	0	?	2.6µM
COC(=O)c1ccc(-c2noc(CN(C)CC3CCCCO3)n2)cc1 (stereo not drawn)	43	0	0	?
CC1(C)CC(CCNC(=O)CCl)(c2ccccc2)CCO1 (stereo not drawn)	0	0	?	?
CCn1c(=S)sc2c(=O)n(CC(=O)Nc3cccc(Cl)c3)c(C)nc21	0	0	?	?
O=C(Cn1cnc2ccccc2c1=O)Nc1nnc(SCc2ccc(Cl)cc2)s1	0	0	0	0
CCOc1ccc(NC(=O)c2ccc(N)cc2)cc1	12	25	0	0
O=C1NC(=S)N/C1=C/c1cccc2ccccc12	29	89	0	0
Nc1ccccc1S(=O)(=O)Nc1cccc2cccnc12	0	0	-	-
SMILES	Cycloheximide cs	Shiga inhibitor	Pf growth 48h	Pf growth 96h
CCOc1cc2sc(N3CCC(C(=O)Nc4ccc(C)cc4)CC3)nc2cc1Br	55	149	-	-
COC(=O)Cn1c(C(O)c2ccccc2)nc2ccccc21 (stereo not drawn)	0	0	0	0
CCCSc1cc(=O)n(-c2ccc(F)cc2)nc1C(=O)OCC	0	0	0	0
Cn1cc(CCNCc2cn[nH]c2-c2ccc(-c3ccccc3)cc2)cn1	31	54	?	0
CC(C)(C)c1ccc(-n2ncc3c2CCCC3NC(=O)CCCn2cncn2)cc1 (stereo not drawn)	0	0	0	0
Fc1cccc(Nc2nc(Cl)nc(Cl)n2)c1	0	0	0	0
Cn1nnc2c(NCc3ccco3)nccc21	0	0	0	0
O=C(/C=C/c1ccccc1[N+](=O)[O-])NC1CCCC1	19.0	69.7	0[5.75 µM]	0
Cc1ccccc1-n1c(=O)cc(NCC2CCCO2)[nH]c1=O (stereo not drawn)	0	0	0	6.6µM
COC(=O)CCNC(=O)Cc1ccc(S(=O)(=O)N2CCCCC2)s1	-	-	?	0
Fc1ccc(-n2c(-c3ccc4c(c3)OCO4)n[nH]c2=S)cc1Cl	11	0	0	0
O=C1C(=Cc2ccc(Br)o2)C(=O)c2ccccc21	30.4	0	0	0
COc1ccccc1CNc1ccc([N+](=O)[O-])cc1C	0	0	0	0

Bioassay records (PubChem BioAssay)
